From paper PMC7819943, “Rice protein-binding microarrays: a tool to detect cis-acting elements near promoter regions in rice”
Whole data set: some 68,000 sequences, median “fluorescence intensity (a.u.)” near 9,100, cut for the highest 2% near 16,000. Shown is part of a subset that was picked to be rich in the highest values.

What follows are sequences tested against OsWRKY34 (Oryza sativa, UniProt Q0JBA9 1-250) (assay: protein-binding microarray (RPBM); PBS, 2% BSA, 51.3 ng/ul salmon testes DNA, 50 uM zinc acetate, 200 nM TF, 25 C, 1 h; high values mean tight binding). Settings: protein: recombinant; tags: N-terminal polyhistidine and DsRed monomer fusion (pET32a); label: CyDye5-dUTP incorporated in the synthesized complementary strand; 3' TTTTT single-stranded linker to array surface; dsDNA, one strand shown.
OsWRKY34, sequence (Q0JBA9 entry or part of it): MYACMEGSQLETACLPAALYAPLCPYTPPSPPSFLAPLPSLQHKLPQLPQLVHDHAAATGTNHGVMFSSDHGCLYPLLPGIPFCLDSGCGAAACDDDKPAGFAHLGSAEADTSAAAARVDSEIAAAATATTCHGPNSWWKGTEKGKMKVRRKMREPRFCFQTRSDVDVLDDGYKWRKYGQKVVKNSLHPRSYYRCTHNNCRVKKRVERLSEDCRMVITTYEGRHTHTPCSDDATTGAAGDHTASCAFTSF
Method in brief: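 Polyhistidine-tagged DsRed fusions of transcription factors, joined at the N-terminus, were expressed in E. coli BL21-CodonPlus and isolated on Ni–NTA. They were incubated at 200 nM for 1 h at 25 °C on a custom Agilent array, double-stranded and BSA-blocked, in PBS with 2% BSA, salmon testes DNA and 50 µM zinc acetate. The binding signal is per-feature fluorescence intensity (arbitrary units) read on an Axon 4000B scanner after washing.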
“TCCCCTACCGCTGCCCACCGCCGTCCACCACCGCCTTTCTCGGAGTCACCTAGTGCAG” was tested, and the binding signal was 17000 fluorescence intensity (a.u.). With “CGGTTTCGTTTGAGATTTTTTTTTGGTGGTTTTGATTTCGCGGAGTCACCTAGTGCAG” the binding signal was 8640 fluorescence intensity (a.u.). “AAGTTACTTTTATTTTTTTCTAGTCAAACTACTTAGACTTCGGAGTCACCTAGTGCAG” was tested, and the binding signal was 8740 fluorescence intensity (a.u.). For “GTGGGGTTGGAGGAGGGAGGGAGCTAGCTATAGTTGCTAGCGGAGTCACCTAGTGCAG”, the binding signal was 9980 fluorescence intensity (a.u.). For “CCATGTATCACACTCCGTTCATATATTCCTGGGCTGTATTCGGAGTCACCTAGTGCAG”, the binding signal was 8450 fluorescence intensity (a.u.). With “CAGTCTCCTCTGATGCAGTCTCGTTCTCTGTTTCTTTTTGCGGAGTCACCTAGTGCAG” the binding signal was 10600 fluorescence intensity (a.u.). In the case of “GACTTTTCACGTAACGTTTGACCATTTATCTTATTTATAACGGAGTCACCTAGTGCAG”, the binding signal is reported as 9970 fluorescence intensity (a.u.). For “GTCGTCGCCTGCCTCTTCGTCGCCGCTCTCGTCTCCGCTCCGGAGTCACCTAGTGCAG”, the binding signal was 9880 fluorescence intensity (a.u.). “CTCCGTAAGCTCCAGCCCACTGCCACCGCTGCTCCAGCTACGGAGTCACCTAGTGCAG” was tested, and the binding signal was 8250 fluorescence intensity (a.u.). “TTCCAGTTAGCAACGCATTGAGCCATTTTTACATATTCTGCGGAGTCACCTAGTGCAG” was tested, and the binding signal was 57100 fluorescence intensity (a.u.). With “AAACCTCGCATGCCAATAGTTGGGAACGCCGGGGCGGGGTCGGAGTCACCTAGTGCAG” the binding signal was 9340 fluorescence intensity (a.u.). For “GTTTCCATAGCATTACACTTTTGTAACTATTATTGTTTTGCGGAGTCACCTAGTGCAG”, the binding signal was 9760 fluorescence intensity (a.u.). With “GCATCCGTGTCCTTTGCCGAAGCCGAAGGCCCGCTCTCTCCGGAGTCACCTAGTGCAG” the binding signal was 8900 fluorescence intensity (a.u.). “GATCCTCTGTTTTATCTACGCGTTCCTATCAAATTCCTTTCGGAGTCACCTAGTGCAG” was tested, and the binding signal was 16800 fluorescence intensity (a.u.). “GGGCTGGTTTGGCTTGGCTGTTACAAAGACAAAGAATGACCGGAGTCACCTAGTGCAG” was tested, and the binding signal was 16800 fluorescence intensity (a.u.). For “TTTACATATAATTTTCTTTAGGGTTTTATAGCTTTTTTAACGGAGTCACCTAGTGCAG”, the binding signal was 8600 fluorescence intensity (a.u.). In the case of “GCTTTCTGTGGTGCATTCTATATTTTTTATATATTATTATCGGAGTCACCTAGTGCAG”, the binding signal is reported as 16400 fluorescence intensity (a.u.). For “TACCGCCTGAAATCCAACATTATTATGCACTGTAATTTACCGGAGTCACCTAGTGCAG”, the binding signal was 8170 fluorescence intensity (a.u.). “CATATTATAAATCATTTGACTTTTTTCATATTCAAAATTTCGGAGTCACCTAGTGCAG” was tested, and the binding signal was 9090 fluorescence intensity (a.u.). With “GAAGTTAGGGTTTGAGGGTTTGGTTCCGGAGGGTAGGGTCCGGAGTCACCTAGTGCAG” the binding signal was 9850 fluorescence intensity (a.u.). In the case of “TTCTCTTTTATCTGTTTGCTTCCTATAAATTCTACGCGATCGGAGTCACCTAGTGCAG”, the binding signal is reported as 8480 fluorescence intensity (a.u.). For “GGTTTGTTTGTCGTTCATGTGACGAGCGCATCCGTTTTCCCGGAGTCACCTAGTGCAG”, the binding signal was 9140 fluorescence intensity (a.u.). For “GTCGGCGTCGGCGTCGGCGTCGGCGGGCGGGAGGCGGGAGCGGAGTCACCTAGTGCAG”, the binding signal was 8650 fluorescence intensity (a.u.). For “GACTTTTCGGTTCTTAAGCTGACTTATAATTAGTCTAAACCGGAGTCACCTAGTGCAG”, the binding signal was 8630 fluorescence intensity (a.u.). In the case of “TCTTCTTCTTGTTTCGGCTTCCGCCTCCGTCCCGCGCGCGCGGAGTCACCTAGTGCAG”, the binding signal is reported as 13800 fluorescence intensity (a.u.). With “TGGTGTGTTTTTTGGGATGTTTCGGTAGGTATTTTGTGATCGGAGTCACCTAGTGCAG” the binding signal was 12000 fluorescence intensity (a.u.). “GGTTGGTGCTGTATTGTTTGAGGGGAGGGGATTCCATTTTCGGAGTCACCTAGTGCAG” was tested, and the binding signal was 47400 fluorescence intensity (a.u.). With “GGGGTCGGGGTGGGAGAGGGAGGCTACACTACAGCAGCAGCGGAGTCACCTAGTGCAG” the binding signal was 11100 fluorescence intensity (a.u.). With “ACACTTTGATCCCGATCGATGGCGCCATCCACTAATTGATCGGAGTCACCTAGTGCAG” the binding signal was 10700 fluorescence intensity (a.u.). For “AATAAGACGAAAAGTCAAACGTTTGTCAAAAAGTCAACGGCGGAGTCACCTAGTGCAG”, the binding signal was 8290 fluorescence intensity (a.u.). In the case of “CCCGGCCTTAGCATACTATTATTTTAGCACTAATCTTAACCGGAGTCACCTAGTGCAG”, the binding signal is reported as 9300 fluorescence intensity (a.u.). In the case of “CCTCACGCAATTCCACAACTGCTGCTCCCACCCTCATCAGCGGAGTCACCTAGTGCAG”, the binding signal is reported as 9580 fluorescence intensity (a.u.). In the case of “TACATGTCTTAGAGCTACACATCTCTGATTTTTTTTTACACGGAGTCACCTAGTGCAG”, the binding signal is reported as 8950 fluorescence intensity (a.u.). “TCACCCACCTGTTGACTACCATCACCACTCCTCGTCTGGACGGAGTCACCTAGTGCAG” was tested, and the binding signal was 8590 fluorescence intensity (a.u.). In the case of “ATTCTCAAAATCGAATTTGTTTTTATATTTCCCTTACTGTCGGAGTCACCTAGTGCAG”, the binding signal is reported as 14700 fluorescence intensity (a.u.). For “CGGAGTCGGTCAAGCTTAACCACTATTCCTTTCCGGATTGCGGAGTCACCTAGTGCAG”, the binding signal was 61500 fluorescence intensity (a.u.). “GGCGTTGGTCACCTCCCGTGAGTCGTCCTCTATTCCTCTTCGGAGTCACCTAGTGCAG” was tested, and the binding signal was 11100 fluorescence intensity (a.u.). With “TTGGCTCGAGGCGGGGCTGGTTGGTTGGTTGGTTTGGTGGCGGAGTCACCTAGTGCAG” the binding signal was 14600 fluorescence intensity (a.u.). In the case of “AGGGAGCCTATTTTAATGTATGACACCGTTGACTTTTTTGCGGAGTCACCTAGTGCAG”, the binding signal is reported as 19200 fluorescence intensity (a.u.). With “GATGGATGGGGTGGGGACTGGGGATGGATGGAGGCGGCGGCGGAGTCACCTAGTGCAG” the binding signal was 21300 fluorescence intensity (a.u.). “TTGTGTGTTCTTCCATCTGGCAATGGCATCTGCAGCAGCACGGAGTCACCTAGTGCAG” was tested, and the binding signal was 9530 fluorescence intensity (a.u.). For “GAGTGACATTTGGGGTGGTTTTTGCAATTTTCTCTAAATTCGGAGTCACCTAGTGCAG”, the binding signal was 13000 fluorescence intensity (a.u.).
